Measurements reported in the supplement of paper PMC6555819.

The sequences below were run on RARb:RXRa (NR concentration 270 nM, RXRa partner concentration 90 nM) (assay: PBM binding z-score (relative to random genomic background probes); higher = stronger binding; sequences stand for … in GC…GCGATTGACAGCGTAGAATGAAGG).
Summary of the method: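 Ligand-free nuclear receptor dimers were bound for 1 h to custom Agilent 4×180K protein-binding microarrays. Detection used antibodies against each partner (one per run). Binding z-scores rest on regression-normalized fluorescence, with random background probes as the reference.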

| Sequence | PBM binding z-score |
| --- | --- |
| CAAACTAGGACAAGAGGTCAAAGTCCGCTTCCCG | 4 |
| GGAACAAGGGCAAAGTTGATAGCATCTGTCGACG | 2.42 |
| ACTTACGGGTCAAAGAGGTTATAGCACGCGTATA | 3.99 |
| CCGACTGGGGCATAAGGTTACCAGAAGCCAGCCC | 1.78 |
| ACTATTAGTTGAGACGAGAGCAACCGATAGGTTG | -0.263 |
| TCGAGTAGGTTAGTCAGGGCATTCAGCCAACATA | 0.484 |
| TCGAGTAGGTGAGGGGCATTCAGAATGGCGTCGA | 0.965 |
| ATATGTAGGTTAAGGTTCATTCAGGTTGGTTCGC | 2.21 |
| AGAATGAGGTTATTCGTAGATCAGGGAAGAAAGT | 1.36 |
| GCGACTGGGGCACAGCAGGTTACCATAAGGTTGG | 0.997 |
| GGAACGCGGGCATTCGAGTTGATAGCATGGCGAT | -0.209 |
| CCTACTGGGCTACGAAAGGTCATTGATTCAGTGA | 3.88 |
| ACTTACCGGTCAACGAGGTTATAGCACGCGTATA | 3.08 |
| CTCGAAAGGTCGTGCTCAGGTGAGGATACCAAAC | 3.94 |
| GCTATGAGTTGAAAGGGCAACCGAATGATTCTCG | 2.45 |
| ATTTGTAGGTTAAGGGTCATTCAGGTTGGTTCGC | 3.9 |
| TATTGTAGATCAAGCAGGTTAAGAAAGCCTGAGT | -0.0192 |
| CGTCATAGTTCAACTAAGGTAACGTAAAGCACGC | 3.59 |
| TGTCAAAGTTCAAAGGTAACCTAAGTATCCACAC | 5.09 |
| CGTCCATGGTCAGAGAGGTCAGTGAATGCCGAGT | 3.52 |

| Sequence | PBM binding z-score |
| --- | --- |
| ACTCGGAGGACAAAGGTCAGAGGTACGCCAGTGA | 4.43 |
| CTCGAAAGGTCGGTTTAGGTGAGTATACGGATAA | 2.66 |
| TAGCCTAGGTCATGGGGGCCAGTATAGTGTCGGC | 4.04 |
| ATCTCTAGGTAAAAGTTCAGGGAATCCCGAGGAT | 2.62 |
| CTCGAAAGGTCGTGCTCAGGTGTGTATACCAAAC | 3.99 |
| ACTTACGGGTCGACGAGGTTATAGCACGCGTATA | 1.82 |
| AGTCAAAGTTCTCTAGGTAACGTAAGATTCAGCT | 0.732 |
| AGAATGCGGTTATACGTAGATCAGGGAAGAAAGT | -0.164 |
| AGAATGAGGTTCAGATCAGGGAAACAGAATACAT | 0.706 |
| CCTACTGGGCCATCAGGTCACTGATATCAACGTT | 2.33 |
| CGTCCAAGGTCAGCAGGTTAGTGAAAGCGACGTG | 4.85 |
| CGTCCAAGGTGAATGCTAGGTCAGTGAAAGCATT | 2.42 |
| TGAATGAGGTTATAAGATCAGGGTACGTTGCAAA | 1.27 |
| TCTGCTAGCTCAACGATGGTCAGCTAATCTGCTA | -0.267 |
| TCTTGTAGATCAAGCGGGTTAAGAAAGCCTGAGT | 0.093 |
| ATATGTAGGTTATTGGGTCATTCAGTTTGCGCAT | 2.5 |
| ATCTCTAGGTAACCAGTTCAGTGAAAGAGAGGAC | 0.835 |
| TCTTGTAGACCAAGCAGGTTAAGAAAGCCTGAGT | 0.219 |
| CCTACTGGGCCATTCAGAGCTCATTGATCATATG | -0.143 |
| AGAATGAGGTTATTAAGATCAAGGAATTGCGGTC | 1.45 |
